Assay results taken from PubChem BioAssay (Tox21).
Results filed as inconclusive are left out. Calls of active or inactive are those of the source. Unless noted, calls follow the shape of the full dose curve.

How the values were obtained:
[1] = Nuclear factor erythroid 2-related factor 2/antioxidant responsive element (Nrf2/ARE) small molecule agonists: qHTS cell viability counter screen in human keratinocytes (AID 1919968; active = well fitted curve in the direction sought with a large enough effect in the repeat runs; an effect the other way counts as inactive or inconclusive; also: nearly all actives have a fitted effect of over 55% in size; also: potency is read from the fitted curve at half-maximal effect)
Outline: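 CellTiter-Fluor fluorescence, read 1 h after reagent, gave viability in the same wells as the ARE-luciferase assay. KeratinoSens cells (1,500/well) had 23 h compound exposure at 37 C/5% CO2 following 5 h plating.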

[2] = Nuclear factor erythroid 2-related factor 2/antioxidant responsive element (Nrf2/ARE) small molecule agonists: luciferase reporter gene qHTS assay in human keratinocytes (AID 1919969); also: nearly all actives have a fitted effect of over 35% in size; also: potency is read from the fitted curve at half-maximal effect
[3] = molecular target: KiSS-1 receptor (Homo sapiens) (UniProt Q969F8); experiment: Human kisspeptin (KISS1R) small molecule agonists, calcium flux assay in KISS1R-HEK293 cells (AID 1920064; active = well fitted curve in the direction sought with a large enough effect in the repeat runs; an effect the other way counts as inactive or inconclusive)
Outline: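 Agonist mode: intracellular calcium rise tracked at 1 s intervals over 3 min (480/540 nm) immediately after compound addition to dye-loaded KISS1R-HEK293 stable cells. Each compound tested at 15 concentrations in triplicate.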

[4] = G protein-coupled receptor (GPCR) small molecule agonists, calcium flux assay: HEK293 wild type cell line counter screen (AID 1920065)
Outline: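 Calcium flux counter screen: compound added in agonist mode at 15 concentrations in triplicate to dye-loaded parental HEK293 cells. Fluorescence (480/540) read kinetically for 3 min; ATP served as positive control.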

[5] = p53 small molecule agonists, cell-based qHTS assay with human liver microsomes (AID 1963577)
Outline: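 Compounds act here after metabolic activation: human liver microsomes and NADPH, both at 0.5 mg/mL final, were co-added to p53RE-bla cells. Incubation ran 16 h at 37 C, followed by LiveBLAzer detection.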

[6] = p53 small molecule agonists, cell-based qHTS assay with rat liver microsomes (AID 1963578)
Outline: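 Read-out is beta-lactamase reporter fluorescence (LiveBLAzer, 2 h, room temperature, dark) in p53RE-bla cells treated 16 h at 37 C with compound, rat liver microsomes and NADPH, both 0.5 mg/mL final.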

[7] = p53 small molecule agonists, cell-based qHTS assay with human liver microsomes: qHTS cell viability counter screen (AID 1963579); also: nearly all actives have a fitted effect of over 45% in size
Outline: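 Cells carrying the p53 response-element beta-lactamase reporter are treated for 16 h at 37 C with test compounds in the presence of human liver microsomes and NADPH (both 0.5 mg/mL final); ATP-based CellTiter-Glo luminescence then reports viability.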

[8] = p53 small molecule agonists, cell-based qHTS assay with rat liver microsomes: qHTS cell viability counter screen (AID 1963580); also: nearly all actives have a fitted effect of over 45% in size
Outline: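 Cytotoxicity counter screen: intracellular ATP read by CellTiter-Glo luminescence in the p53 reporter wells. HCT-116 p53RE-bla cells were treated for 16 h at 37 C alongside rat liver microsomes and NADPH, each 0.5 mg/mL final.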

[9] = p53 small molecule agonists, cell-based qHTS assay: qHTS cell viability counter screen (AID 1963581); also: nearly all actives have a fitted effect of over 45% in size
Outline: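 Counter screen read by CellTiter-Glo luminescence (ATP content, 30 min at room temperature), run in the same wells as the beta-lactamase reporter read. HCT-116 p53RE-bla cells saw compounds for 16 h at 37 C.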

[10] = molecular target: 5-hydroxytryptamine receptor 2A (Homo sapiens) (UniProt P28223); experiment: 5-hydroxytryptamine receptor 2A (HTR2A) small molecule antagonists, cell-based qHTS assay (AID 1963586); also: nearly all actives have a fitted effect of over 45% in size
Outline: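 CHO cells stably expressing human HTR2A were plated for 18 h at 37 C, then loaded with calcium dye for 1 h. Compounds were preincubated 5 min at room temperature before DOI (4 nM solution) was added. Kinetic fluorescence was read for 3 min.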

[11] = molecular target: 5-hydroxytryptamine receptor 2A (Homo sapiens) (UniProt P28223); experiment: 5-hydroxytryptamine receptor 2A (HTR2A) small molecule agonists, cell-based qHTS assay (AID 1963587); also: nearly all actives have a fitted effect of over 30% in size
Outline: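 Kinetic calcium-flux fluorescence (2 min, 1 sec intervals) after compound addition in agonist mode. HTR2A-CHO cells were cultured 18 h, then dye-loaded 1 h at 37 C.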

[12] = molecular target: Muscarinic acetylcholine receptor M1 (Homo sapiens) (UniProt P11229); experiment: Cholinergic receptor muscarinic 1 (CHRM1) small molecule antagonists, cell-based qHTS assay (AID 1963588); also: nearly all actives have a fitted effect of over 40% in size
Outline: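 Compounds were tested at 15 concentrations in three independent runs. Dye-loaded CHRM1-CHO cells were exposed 5 min at room temperature before stimulation by acetylcholine added at 50nM. Intracellular calcium was read kinetically on FDSS for 3 min.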

[13] = molecular target: Muscarinic acetylcholine receptor M1 (Homo sapiens) (UniProt P11229); experiment: Cholinergic receptor muscarinic 1 (CHRM1) small molecule agonists, cell-based qHTS assay (AID 1963589); also: nearly all actives have a fitted effect of over 35% in size
Outline: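 Agonist-mode calcium-flux screen: compounds at 15 concentrations, three independent runs, were pin-transferred onto dye-loaded human CHRM1-CHO cells. Fluorescence was then recorded kinetically every second over minutes.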

[14] = cAMP Responsive Elements (CRE) small molecule agonists, cell-based qHTS assay (AID 1963590)
Outline: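 Agonist mode: compound added to CRE-bla HEK 293T cells (2,000/well, 18 h after plating) for 3 h at 37 C/5% CO2. Reporter activity detected via FRET beta-lactamase substrate, 2 h room-temperature loading.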

[15] = cAMP Responsive Elements (CRE) small molecule antagonists, cell-based qHTS assay (AID 1963591; active = well fitted inhibition curve with a large enough effect in the signal ratio in the repeat runs, not every such curve was filed as active; the % refers to the signal ratio)
Outline: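 Antagonist mode: compounds are added alongside the adenylyl cyclase activator NKH477 (0.25 uM final) to CRE-bla HEK293T cells for 3 h. LiveBLAzer FRET substrate, 2 h at room temperature, reports bla expression.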

[16] = molecular target: Beta-2 adrenergic receptor (Homo sapiens) (UniProt P07550); experiment: Adrenergic beta2 receptor (ADRB2) small molecule antagonists, cell-based qHTS assay (AID 1963592); also: series mostly up to about 92 µM; nearly all actives have a fitted effect of over 50% in size
Outline: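 Assay format: CHO-ADRB2 cells, 18-20hr seeding at 37C/5% CO2, then compound plus 1nM isoproterenol agonist mix for 0.5hr RT. Homogeneous time-resolved fluorescence cAMP detection after 1hr, expressed as 665/615 nm ratio.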

[17] = molecular target: D(2) dopamine receptor (Homo sapiens) (UniProt P14416); experiment: Dopamine D2 receptor (DRD2) small molecule agonists, cell-based qHTS assay (AID 1963594); also: nearly all actives have a fitted effect of over 35% in size
Outline: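 cAMP accumulation in DRD2-HEK293 cells measured by HTRF after 1 h detection; compounds added 10 min before NKH477 (200nM […]) forskolin-analogue stimulation, 30 min at room temperature, with Ro20-1724 present at 0.1 mM final.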

[18] = molecular target: D(2) dopamine receptor (Homo sapiens) (UniProt P14416); experiment: Dopamine D2 receptor (DRD2) small molecule antagonists, cell-based qHTS assay (AID 1963595; active = well fitted inhibition curve with a large enough effect in the signal ratio in the repeat runs, with a control signal flat; the % refers to the signal ratio)
Outline: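 HEK293 cells stably expressing DRD2, preincubated with 0.1 mM Ro20-1724 and compounds 10 min, were stimulated with 200 nM NKH477 plus 12 nM quinpirole for 30 min at room temperature; cAMP measured by HTRF (665/620 nm).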

[19] = p53 small molecule agonists, cell-based qHTS assay (AID 1963582; active = well fitted activation curve with a large enough effect in the signal ratio in the repeat runs, not every such curve was filed as active; the % refers to the signal ratio)
Outline: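 Read-out is beta-lactamase FRET fluorescence after 2 h at room temperature with LiveBLAzer B/G substrate. p53 response element-bla cells were treated 16 h at 37 C with compounds in DMSO, added 5 h after seeding.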
% is scaled to controls: 0 for no effect and ±100 for the full control effect.

Sequence of KiSS-1 receptor (Homo sapiens) (Q969F8 whole entry, looked up): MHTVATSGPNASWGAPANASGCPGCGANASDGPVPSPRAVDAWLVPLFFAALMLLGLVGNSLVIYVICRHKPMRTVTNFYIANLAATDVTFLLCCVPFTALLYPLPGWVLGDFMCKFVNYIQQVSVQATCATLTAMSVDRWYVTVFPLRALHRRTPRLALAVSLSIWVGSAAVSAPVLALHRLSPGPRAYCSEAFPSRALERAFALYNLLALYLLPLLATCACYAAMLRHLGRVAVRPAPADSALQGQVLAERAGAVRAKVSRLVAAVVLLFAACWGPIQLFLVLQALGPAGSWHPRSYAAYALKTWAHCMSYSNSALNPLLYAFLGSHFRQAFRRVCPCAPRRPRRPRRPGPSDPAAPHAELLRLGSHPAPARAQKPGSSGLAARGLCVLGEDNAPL
Sequence of 5-hydroxytryptamine receptor 2A (Homo sapiens) (P28223 whole entry, looked up): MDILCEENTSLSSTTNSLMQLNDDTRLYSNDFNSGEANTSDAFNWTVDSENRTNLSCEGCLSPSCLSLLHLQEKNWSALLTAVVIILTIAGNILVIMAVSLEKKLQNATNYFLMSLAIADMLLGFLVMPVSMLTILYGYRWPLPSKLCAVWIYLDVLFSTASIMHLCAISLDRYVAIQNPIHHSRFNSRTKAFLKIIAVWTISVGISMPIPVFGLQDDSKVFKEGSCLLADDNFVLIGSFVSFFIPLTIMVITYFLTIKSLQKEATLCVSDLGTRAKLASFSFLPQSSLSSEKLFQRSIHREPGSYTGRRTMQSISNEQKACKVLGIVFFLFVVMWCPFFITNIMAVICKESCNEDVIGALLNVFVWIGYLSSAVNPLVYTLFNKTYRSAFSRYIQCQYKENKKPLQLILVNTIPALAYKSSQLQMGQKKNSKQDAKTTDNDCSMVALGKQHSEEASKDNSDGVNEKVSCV
Sequence of Muscarinic acetylcholine receptor M1 (Homo sapiens) (P11229 whole entry, looked up): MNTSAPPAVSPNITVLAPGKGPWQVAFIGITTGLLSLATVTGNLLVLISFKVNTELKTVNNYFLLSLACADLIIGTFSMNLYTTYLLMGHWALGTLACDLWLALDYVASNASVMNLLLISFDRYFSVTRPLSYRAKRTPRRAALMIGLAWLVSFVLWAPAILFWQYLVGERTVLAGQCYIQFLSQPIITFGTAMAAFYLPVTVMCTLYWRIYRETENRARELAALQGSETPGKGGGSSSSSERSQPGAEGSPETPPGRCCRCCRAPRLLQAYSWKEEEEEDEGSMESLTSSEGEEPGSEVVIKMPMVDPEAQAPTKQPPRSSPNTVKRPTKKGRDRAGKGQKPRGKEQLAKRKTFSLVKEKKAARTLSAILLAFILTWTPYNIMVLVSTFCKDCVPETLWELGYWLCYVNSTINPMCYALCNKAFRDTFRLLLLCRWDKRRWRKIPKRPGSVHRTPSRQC
Sequence of D(2) dopamine receptor (Homo sapiens) (P14416 whole entry, looked up): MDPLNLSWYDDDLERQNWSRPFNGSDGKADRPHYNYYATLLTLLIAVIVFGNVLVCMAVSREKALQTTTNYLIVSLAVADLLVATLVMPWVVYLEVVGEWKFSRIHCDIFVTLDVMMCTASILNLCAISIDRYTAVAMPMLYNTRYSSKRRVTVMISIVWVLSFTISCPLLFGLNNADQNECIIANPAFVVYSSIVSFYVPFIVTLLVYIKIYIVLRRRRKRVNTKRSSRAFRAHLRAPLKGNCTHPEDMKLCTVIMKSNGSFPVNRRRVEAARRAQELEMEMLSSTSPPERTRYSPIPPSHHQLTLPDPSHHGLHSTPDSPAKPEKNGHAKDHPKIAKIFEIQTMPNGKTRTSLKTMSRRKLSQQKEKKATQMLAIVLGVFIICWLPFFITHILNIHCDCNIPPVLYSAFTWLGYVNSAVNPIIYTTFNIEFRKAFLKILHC
Sequence of Beta-2 adrenergic receptor (Homo sapiens) (P07550 whole entry, looked up): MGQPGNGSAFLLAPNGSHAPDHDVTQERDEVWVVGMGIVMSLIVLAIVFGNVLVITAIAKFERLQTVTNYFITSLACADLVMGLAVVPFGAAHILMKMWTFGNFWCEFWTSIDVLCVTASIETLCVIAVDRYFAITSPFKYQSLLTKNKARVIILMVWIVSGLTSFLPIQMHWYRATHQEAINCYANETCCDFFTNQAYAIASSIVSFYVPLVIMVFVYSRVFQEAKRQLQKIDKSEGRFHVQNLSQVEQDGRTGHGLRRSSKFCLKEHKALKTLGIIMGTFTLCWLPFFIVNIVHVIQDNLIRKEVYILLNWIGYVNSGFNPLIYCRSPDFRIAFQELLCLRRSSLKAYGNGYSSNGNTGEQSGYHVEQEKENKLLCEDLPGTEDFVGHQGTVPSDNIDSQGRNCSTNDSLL

CCCCS
inactive: Potency [1] | Potency [2] | outcome [3] | outcome [4] | Potency [5] | Potency [6] | Potency [7] | Potency [8] | Potency [9] | Potency [10] | Potency [11] | Potency [12] | Potency [13] | Potency [14] | Potency [15] | Potency [16] | Potency [17] | Potency [18]

CCCS(=O)c1ccc2nc(NC(=O)OC)[nH]c2c1 (stereo not drawn)
inactive: Potency [1] | Potency [2] | outcome [3] | outcome [4] | Potency [5] | Potency [6] | Potency [7] | Potency [8] | Potency [9] | Potency [10] | Potency [11] | Potency [12] | Potency [13] | Potency [14] | Potency [16] | Potency [18]

N[C@@H](COP(=O)(O)O)C(=O)O
inactive: activity change, negative = cytotoxicity [1] 7.74% [at 19 µM] | activity, positive = activation [2] 0.218% [at 19 µM] | activation [3] 0.255% [at 15.8 µM] | activation [4] -0.0564% [at 11.8 µM] | activation [5] -0.646% [at 13.5 µM] | activation [6] -0.0703% [at 13.6 µM] | activity change, negative = cytotoxicity [7] -1.17% [at 13.5 µM] | activity change, negative = cytotoxicity [8] 4.54% [at 13.5 µM] | activation [19] 1.58% [at 13.5 µM] | activity, negative = inhibition [10] -2.49% [at 12.7 µM] | activation [11] -9.17% [at 15.9 µM] | activity, negative = inhibition [12] 5.54% [at 12.6 µM] | activation [13] 11.1% [at 15.8 µM] | activation [14] -0.511% [at 19 µM] | activity change, negative = inhibition [15] -18.4% [at 18.9 µM] | activity change, negative = inhibition [16] 3.41% [at 19 µM] | activation [17] -3.09% [at 19 µM] | activity change, negative = inhibition [18] -1.71% [at 18.9 µM]

C=CC(=O)OCC(O)COc1ccccc1 (stereo not drawn)
active: Potency [1] 61.1 µM | Potency [2] 68.6 µM
inactive: outcome [3] | outcome [4] | Potency [5] | Potency [6] | Potency [7] | Potency [8] | Potency [9] | Potency [10] | Potency [11] | Potency [12] | Potency [13] | Potency [16] | Potency [17] | Potency [18]

CC(C)(C)c1cc(CCC(=O)NN)cc(C(C)(C)C)c1O
inactive: Potency [1] | Potency [2] | outcome [3] | outcome [4] | Potency [5] | Potency [6] | Potency [7] | Potency [8] | Potency [9] | Potency [10] | Potency [11] | Potency [12] | Potency [13] | Potency [15] | Potency [16] | Potency [17]

CC1(N)CCC(C(C)(C)N)CC1 (stereo not drawn)
inactive: Potency [1] | Potency [2] | outcome [3] | outcome [4] | Potency [5] | Potency [6] | Potency [7] | Potency [8] | Potency [9] | Potency [19] | Potency [11] | Potency [12] | Potency [14] | Potency [17] | Potency [18]

CN1C(C)(C)CCCC1(C)C
inactive: Potency [1] | Potency [2] | outcome [3] | outcome [4] | Potency [5] | Potency [6] | Potency [7] | Potency [9] | Potency [19] | Potency [10] | Potency [11] | Potency [12] | Potency [13] | Potency [14] | Potency [15] | Potency [16] | Potency [18]

CC(C(=O)O)c1ccc(-c2ccccc2)c(F)c1 (stereo not drawn)
inactive: Potency [1] | Potency [2] | outcome [3] | outcome [4] | Potency [5] | Potency [6] | Potency [7] | Potency [8] | Potency [9] | Potency [16] | Potency [17] | Potency [18]
